Where “and” joins values, the source holds several entries; their conditions need not be identical. Equal entries are not always repeated. Records with an inconclusive call do not appear. Calls of active or inactive are those of the source. Calls follow the shape of the dose curve; as a rule, active = well fitted cell-killing curve with a large enough effect; inconclusive = small, poorly fitted or top-dose-only effect; inactive = no such curve, though single readings can be large or run the other way.
Test: qHTS of pediatric cancer cell lines to identify multiple opportunities for drug repurposing: Primary screen for LAN-5 cells (AID 1347100);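 as to activity change, negative = cytotoxic: plate controls were DMSO neutral control for no effect and bortezomib positive control for full effect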
Conditions: LAN-5 neuroblastoma viability, CellTiter-Glo luminescence, 48 h; series mostly up to 46 µM; activity change, negative = cytotoxic: at the top concentration
Summary of the method: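 Cells (500-1,000/well) rested 5 h, then received compounds for 48 h; metabolically active cells were measured by CellTiter-Glo luminescence. Final concentrations spanned up to 46 µM (MIPE, 11-point) or 0.59 nM-46 µM (NPC, 8-point) in primary screens, 11-point in follow-ups.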
Potency is read from the fitted curve at half-maximal effect.

With O=C(OC1C[C@H]2CC[C@@H](C1)[N+]21CCCC1)C(O)(c1ccccc1)c1ccccc1 (stereo partly drawn) as the molecule, how does the “activity change, negative = cytotoxic” value read?
The value was -7.35% (inactive).

Which Potency does the source give for C=CCc1cc(OC)c(O)c(C(=O)NCCO)c1 here?
Its Potency is “inactive”.

For Cc1nc(Nc2ncc(C(=O)Nc3c(C)cccc3Cl)s2)cc(N2CCN(CCO)CC2)n1, which “activity change, negative = cytotoxic” value is on record?
The value was -20.2% (inactive).

Which “activity change, negative = cytotoxic” value does the source give for Cc1cccc(-c2[nH]ncc2-c2ccc3ncccc3n2)n1 here?
The value was 7.72% (inactive).

With Cc1nc(-c2ccc(OCC(C)C)c(C#N)c2)sc1C(=O)O as the molecule, how does the Potency read?
Its Potency is “inactive”.

Which “activity change, negative = cytotoxic” value does the source give for Oc1ccc(OCc2ccccc2)cc1 here?
Its value is 10.1% (inactive).

Which Potency does the source give for O=C(NCCO[N+](=O)[O-])c1cccnc1 here?
The Potency was “inactive”.

Which Potency does the source give for Cc1ccc(C)c(OCCCC(C)(C)C(=O)O)c1 here?
The Potency was “inactive”.

With CC1(C)NC(=O)N(c2ccc([N+](=O)[O-])c(C(F)(F)F)c2)C1=O as the molecule, how does the Potency read?
Its Potency is “inactive”.

Which “activity change, negative = cytotoxic” value does the source give for CC1(C)C(=O)N(CCN2CCC(C(=O)c3ccc(F)cc3)CC2)c2ccccc21 here?
The value was -1.24% (inactive).

For CCOC(=O)C1=C[C@@H](OC(CC)CC)[C@H](NC(C)=O)[C@@H](N)C1, which “activity change, negative = cytotoxic” value is on record?
Its value is 1.75% (inactive).

With C[C@@H](N)C1CCC(C(=O)Nc2ccncc2)CC1 (stereo partly drawn) as the molecule, how does the “activity change, negative = cytotoxic” value read?
Its value is -6.24% (inactive).

With Cc1nccn1CC1CCc2c(c3ccccc3n2C)C1=O (stereo not drawn) as the molecule, how does the Potency read?
Its Potency is “inactive”.

Which “activity change, negative = cytotoxic” value does the source give for CCOc1cc(CC(=O)N[C@@H](CC(C)C)c2ccccc2N2CCCCC2)ccc1C(=O)O here?
Its value is 7.46% (inactive).

With Cc1cc(=O)oc2cc(O)ccc12 as the molecule, how does the “activity change, negative = cytotoxic” value read?
The value was 29.4% (inactive).

Which “activity change, negative = cytotoxic” value does the source give for CC(C)Oc1ccc2c(=O)c(-c3ccccc3)coc2c1 here?
Its value is -18.4% (inactive).

For c1ccc2[nH]c(-c3cscn3)nc2c1, which Potency is on record?
The Potency was “inactive”.

Which “activity change, negative = cytotoxic” value does the source give for CNC[C@@H](O)[C@@H](O)[C@H](O)[C@H](O)CO here?
Its value is -1.74% (inactive).

With Cc1cccc(CN2CCN(C(c3ccccc3)c3ccc(Cl)cc3)CC2)c1 (stereo not drawn) as the molecule, how does the “activity change, negative = cytotoxic” value read?
Its value is -22.3% (inactive).

Which Potency does the source give for COc1c2occc2cc2ccc(=O)oc12 here?
The Potency was “inactive”.

With C[C@]12CCC(=O)C=C1CC[C@@H]1[C@H]2[C@@H](O)C[C@@]2(C)[C@H]1CC[C@]2(O)C(=O)CO as the molecule, how does the “activity change, negative = cytotoxic” value read?
The value was 5.32% (inactive).

Which Potency does the source give for O=C(CCc1ccc(O)cc1)c1c(O)cc(O)cc1O here?
Its Potency is 6.62 µM (active).

Which Potency does the source give for Cc1ncc([N+](=O)[O-])n1CC(C)O (stereo not drawn) here?
The Potency was “inactive”.

Which Potency does the source give for Cc1cc(=O)c2c(O)c3c(O)cc(=O)c4c3c3c(cc(O)c1c23)C(C)(C)C=4O here?
The Potency was 2.59 µM (active) and 5.26 µM (active).

With CN(C)CCc1c[nH]c2ccc(Cn3cncn3)cc12 as the molecule, how does the “activity change, negative = cytotoxic” value read?
Its value is -6.34% (inactive).

Which Potency does the source give for O=C(O)CCNC(=O)c1ccc(N=Nc2ccc(O)c(C(=O)O)c2)cc1 here?
The Potency was “inactive”.

With COCCCN1CCC(NC(=O)c2cc(Cl)c(N)c3c2OCC3)CC1 as the molecule, how does the “activity change, negative = cytotoxic” value read?
The value was 7.19% (inactive).

With CCN(CC)C(=S)SSC(=S)N(CC)CC as the molecule, how does the Potency read?
The Potency was 23.5 nM (active) and 39.4 nM (active).

With CC1Cc2ccccc2N1NC(=O)c1ccc(Cl)c(S(N)(=O)=O)c1 (stereo not drawn) as the molecule, how does the Potency read?
The Potency was “inactive”.

With O=C(CS(=O)Cc1ccco1)NCC=CCOc1cc(CN2CCCCC2)ccn1 (stereo not drawn) as the molecule, how does the “activity change, negative = cytotoxic” value read?
The value was 4.71% (inactive).

With O=P(O)(O)C(O)(Cn1ccnc1)P(=O)(O)O as the molecule, how does the “activity change, negative = cytotoxic” value read?
The value was 55.2% [at 16.1 µM] (inactive).

With COc1cc(C(C)=O)ccc1OCCCN1CCC(c2noc3cc(F)ccc23)CC1 as the molecule, how does the “activity change, negative = cytotoxic” value read?
The value was -20.7% (inactive).

With CC1=C(C(=O)O)N2C(=O)[C@@H](NC(=O)[C@H](N)C3=CCC=CC3)[C@H]2SC1 as the molecule, how does the Potency read?
Its Potency is “inactive”.

With Cc1ccc(NC(=O)c2ccc(CN3CCN(C)CC3)cc2)cc1Nc1nccc(-c2cccnc2)n1 as the molecule, how does the Potency read?
The Potency was “inactive”.

With CC[C@]1(O)C[C@H]2CN(CCc3c([nH]c4ccccc34)[C@@](C(=O)OC)(c3cc4c(cc3OC)N(C=O)[C@H]3[C@@](O)(C(=O)OC)[C@H](OC(C)=O)[C@]5(CC)C=CCN6CC[C@]43[C@@H]65)C2)C1 as the molecule, how does the Potency read?
The Potency was 8.3 nM (active) and 59.6 nM (active).

For COc1ccccc1N1CCN(CCN(C(=O)C2CCCCC2)c2ccccn2)CC1, which “activity change, negative = cytotoxic” value is on record?
Its value is -5.1% (inactive).

With COc1ccc(C2(C#N)CCC(C(=O)O)CC2)cc1OC1CCCC1 (stereo not drawn) as the molecule, how does the “activity change, negative = cytotoxic” value read?
The value was 9.37% (inactive).

Which Potency does the source give for Nc1nc(Cl)nc2c1ncn2[C@H]1C[C@H](O)[C@@H](CO)O1 here?
Its Potency is 0.418 µM (active).
